LEDGF integ inh: blocks HIV-1 LEDGF/p75-dependent DNA integration. TR-FRET IN-LEDGF/p75 DNA integration, Eu/Cy5. inhibition, % at 3.7 µM. 0.64% of 370,000 active;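 active = inhibition above the screen-wide mean plus 3 SD, cut at about 13% in these data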;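 also: signal is the Cy5 over europium emission ratio at 671 and 618 nm; 0% = plate median of compound wells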
CASP6 VEID inh: blocks human caspase-6 cleavage activity | P55212 | purified caspase-6, Z-VEID-R110 cleavage fluorescence | inhibition, % at 12.5 µM | 0.53% of 350,000 active | AID 686996;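 active = mean inhibition across replicates at least about 35%, with every replicate also reaching that limit, limit read from the data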;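 also: 0% = median of neutral control wells and 100% = no fluorescence left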
MBD2 DNA inh: inhibitors of human MBD2 binding to methylated oligonucleotide; 0.31% of 370,000 active; TR-FRET; inhibition, % at 4.4 µM; AID 686964; in the data active = inhibition above about 13%
Target sequence (Q9UBB5 whole entry, looked up): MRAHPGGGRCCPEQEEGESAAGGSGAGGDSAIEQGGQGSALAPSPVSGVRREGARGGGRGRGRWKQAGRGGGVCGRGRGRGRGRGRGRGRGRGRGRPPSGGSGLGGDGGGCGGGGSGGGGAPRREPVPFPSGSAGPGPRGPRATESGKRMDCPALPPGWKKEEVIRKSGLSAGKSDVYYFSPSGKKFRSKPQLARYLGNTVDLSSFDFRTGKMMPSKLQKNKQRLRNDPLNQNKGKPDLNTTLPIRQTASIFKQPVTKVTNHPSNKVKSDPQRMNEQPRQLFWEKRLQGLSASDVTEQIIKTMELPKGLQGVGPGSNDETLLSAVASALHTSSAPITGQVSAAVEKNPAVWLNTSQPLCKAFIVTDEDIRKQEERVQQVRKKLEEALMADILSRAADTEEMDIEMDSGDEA
UHRF1 binding: human UHRF1 methylated DNA binding inhibitors. UHRF1 binding to methylated oligo, TR-FRET. inhibition, % at 4.4 µM. 0.75% of 370,000 active;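 also: UHRF1 SRA domain binding a hemimethylated CpG hairpin DNA probe; 0% = median of test compound wells and 100% = reference inhibitor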
UHRF1 DNA bind: UHRF1 methyl-oligo binding inhibition as MBD2 counter-screen; shares compounds with MBD2 DNA inh; 25% of 1,000 active; UHRF1 binding to methylated oligonucleotide, TR-FRET; AID 720530; inhibition, % at 4.4 µM;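 also: UHRF1 SRA domain binding a labeled hemimethylated CpG hairpin DNA; 0% = vehicle only and 100% = reference inhibitor with vehicle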
MBD2 DBD conf: confirmation of human MBD2-DBD methylated oligonucleotide binding inhibitors; shares compounds with MBD2 DNA inh; TR-FRET MBD2-DBD binding to methylated oligonucleotide; inhibition, % at 4.4 µM; 26% of 1,000 active; in the data active = inhibition above about 14%
Active calls of the source: *; . = no result given. In the library only some 1.4% were active in any assay of this set; here they are far more common. Rule as the data show it, unless noted: active = inhibition above about 21%; inactive = the rest.

SMILES	LEDGF integ inh	CASP6 VEID inh	MBD2 DNA inh	UHRF1 binding	UHRF1 DNA bind	MBD2 DBD conf
O=C(Cc1ccccc1)NN1C(=O)/C(=C/c2ccc(C(=O)O)cc2)SC1=S	0	69*	-1	-1	.	.
N#C[C@H]1[C@@H](c2ccc(C#CC3(O)CCCC3)cc2)[C@H](CO)N1C(=O)C1CC1	.	30	.	.	.	.
Cc1oc2ccc(O)cc2c1C(=O)c1ccc(Br)cc1	2	0	16*	-2	3	3
O=C(C1CCC1)N1C[C@H]2[C@@H](c3ccccc31)[C@@H](CO)N2C(=O)Cc1ccccn1	.	-2	.	.	.	.
CCCn1nc2cc(C(=O)NCc3ccc(OC)cc3)ccc2c1OCC	12	4	14*	29*	6	4
CNC[C@@H]1Oc2c(NC(=O)NC(C)C)cccc2C(=O)N([C@H](C)CO)C[C@@H]1C	.	-3	.	.	.	.
CC(C)CC#Cc1ccc2c(c1)O[C@@H](CN(C)C(=O)C1CCCCC1)[C@@H](C)CN([C@@H](C)CO)S2(=O)=O	.	1	.	.	.	.
Cc1ccccc1C(=O)Nc1nnc(S(=O)(=O)N(C)Cc2ccco2)s1	1	0	1	-3	.	.
C[C@@H]1CN([C@@H](C)CO)S(=O)(=O)c2ccc(C3=CCCCC3)cc2O[C@@H]1CN(C)C(=O)Nc1ccc2c(c1)OCO2	.	-2	.	.	.	.
CCCCn1nnnc1C(CCc1ccccc1)N1CCN(C/C=C/c2ccccc2)CC1 (configuration not stated)	-10	-1	15*	19	12	4
CC12CCC(C/C1=N\N=C1\NC(=O)/C(=C\c3ccc(Cl)cc3)S1)C2(C)C (configuration not stated)	-8	-3	13*	17	3	1
O=C(C1CCC1)N1C[C@H]2[C@@H](c3ccccc31)[C@H](CO)N2C(=O)c1ccccc1	.	0	.	.	.	.
COc1ccc2nc(C)cc(Nc3ccc(N4CCN(C)CC4)cc3)c2c1	10	.	56*	54*	49*	51*
COC(=O)c1ccccc1S(=O)(=O)N1CCC(C(=O)OCC(=O)NCC(F)(F)F)CC1	-7	1	3	8	.	.
COc1ccc(N2CCN(C(=O)CNC(=O)Cn3cnc4sc(C)c(C)c4c3=O)CC2)cc1	1	2	86*	0	2	4
C/C=C/c1cnc2c(c1)C(=O)N([C@H](C)CO)C[C@@H](C)[C@H](CN(C)S(=O)(=O)c1cn(C)cn1)O2	.	1	.	.	.	.
Cn1c(=N)n(CC(=O)c2ccc(Br)cc2)c2ccccc21	-3	-1	4	0	.	.
CN1C(=O)c2cc(NC(=O)c3ccccc3Cl)ccc2OC[C@@H]2O[C@H](CC(=O)NCC(F)(F)F)CC[C@H]21	.	2	.	.	.	.
CCOC(=O)c1[nH]c(=O)[nH]c1CSc1nc(C)cc(C)n1	-4	.	-6	0	.	.
CCCCNS(=O)(=O)c1ccc(OC)c2ncccc12	4	.	-3	5	.	.
CO[C@@H]1CN(C)C(=O)c2ccc(NS(C)(=O)=O)cc2OC[C@H](C)N(C(=O)C2CCCCC2)C[C@@H]1C	.	0	.	.	.	.
COc1cc(C(=O)NC2CCN(C)CC2)ccc1Nc1ncc2c(n1)N(C1CCCCC1)CCC(=O)N2C	3	-16	24*	37*	30*	28*
CCOC(=O)c1c(C)n(C)c2ccc(OC)c([N+](=O)[O-])c12	2	0	13*	29*	9	1
Cc1ccc(NC(=O)CCOc2ccccc2)cc1	-1	-3	59*	0	4	3
COC(=O)C(=Cc1ccncc1)c1cccc2ccccc12	2	3	40*	0	7	2
SMILES	LEDGF integ inh	CASP6 VEID inh	MBD2 DNA inh	UHRF1 binding	UHRF1 DNA bind	MBD2 DBD conf
Cc1cc(C)c2c(N)c3ccccc3nc2n1	0	.	20*	22*	21*	25*
O=[N+]([O-])c1c(NCCCO)cc(Sc2ccc(Cl)cc2)c2nonc12	-2	6	-6	8	.	.
CC(=O)c1ccc(NC(=O)c2ccc3nc(C)sc3c2)cc1	1	-28	4	2	.	.
O=C1CC(c2ccc(O)cc2)Oc2cc(O)cc(O)c21 (configuration not stated)	4	1	0	-1	.	.
CCOc1ccc(-n2nnc3c(=O)n(CC(=O)Nc4cc(C)on4)cnc32)cc1	-1	-3	1	0	.	.
COc1ccc2c(c1OC)c(=O)n1c3ccc(OC(C)C(=O)NCCN4CCOCC4)cc3c3ccnc2c31 (configuration not stated)	-1	-4	36*	43*	52*	50*
O=C(C[C@H]1C=C[C@@H](NC(=O)C2CCOCC2)[C@H](CO)O1)Nc1ccc(-c2ccccc2)cc1	.	-3	.	.	.	.
CCC(C)NC(=O)CSc1nc2ccccc2c(=O)n1CCCN1CCCCC1 (configuration not stated)	-2	7	14*	0	2	3
NC(=O)C1=C(N)c2ccccc2C1c1ccccc1 (configuration not stated)	-5	5	32*	1	2	1
CO[C@@H]1CN(C)C(=O)c2cc(NC(=O)C3CCC3)ccc2OC[C@@H](C)NC[C@H]1C	.	0	.	.	.	.
COC(=O)C(C)Sc1ncnc2c1c(-c1ccccc1)cn2-c1ccc(OC)cc1 (configuration not stated)	3	.	-3	4	.	.
O=C(/C=C/c1cccs1)N1CCC2(CC1)Oc1ccc(Cl)cc1C(=O)C21CC(c2cccnc2)=NO1 (configuration not stated)	11	3	16*	-2	6	2
COC(=O)c1ccc(Oc2ccc3nnc(C)n3n2)cc1	-2	.	13*	8	-1	3
Cc1ccc(S(=O)(=O)NCC(=O)OCC(=O)c2ccc(S(=O)(=O)N3CCCCC3)cc2)cc1C	-4	3	25*	-1	2	4
CS(=O)(=O)N1CC(=O)N2[C@H](C1)[C@H](c1ccc(C#Cc3ccccc3)cc1)[C@@H]2CO	.	0	.	.	.	.
O=C(CN1CCCCCC1)Nc1cccc([N+](=O)[O-])c1	2	0	-3	0	.	.
O=C(NCCN1CCN(C(=O)c2ccc(F)cc2)CC1)c1ccc(F)cc1	0	0	14*	0	11	3
O=C(CCCN1C(=O)/C(=C\c2ccco2)SC1=S)Nc1ccc(O)cc1C(=O)O	63*	.	27*	93*	45*	16*
C[C@H]1CCCCO[C@@H](CN(C)C(=O)NC2CCCCC2)[C@@H](C)CN([C@@H](C)CO)C(=O)c2cc(NS(=O)(=O)c3ccccc3)ccc2O1	.	-1	.	.	.	.
CCOC(=O)c1cc(CNC(=O)c2c(C)oc3c2CCCC3)c(C)o1	-2	6	-2	1	.	.
CC(Sc1nnnn1C)C(=O)Nc1nc(-c2ccc(F)c(F)c2)cs1 (configuration not stated)	11	1	18*	27*	2	4
Cc1ccc(-n2nc(C)cc2NC(=O)c2ccc(C)s2)cc1	0	.	34*	-2	5	6
Cc1ccc(Cc2c(-c3ccccc3)nc3c(C)cc(Br)cn23)cc1	-1	1	4	14	.	.

High-throughput results as filed in PubChem.
